Luciferase inh: Firefly luciferase inhibition profiling of diverse chemical library using quantitative high-throughput screening. purified P. pyralis luciferase, luminescence, biochemical. Potency, µM (series often up to 115 µM), actives largely listed as inhibitors. hit rate 2.5% among 76,000; further: nearly all actives have a fitted effect of over 65% in size
Target sequence (P08659 whole entry, looked up): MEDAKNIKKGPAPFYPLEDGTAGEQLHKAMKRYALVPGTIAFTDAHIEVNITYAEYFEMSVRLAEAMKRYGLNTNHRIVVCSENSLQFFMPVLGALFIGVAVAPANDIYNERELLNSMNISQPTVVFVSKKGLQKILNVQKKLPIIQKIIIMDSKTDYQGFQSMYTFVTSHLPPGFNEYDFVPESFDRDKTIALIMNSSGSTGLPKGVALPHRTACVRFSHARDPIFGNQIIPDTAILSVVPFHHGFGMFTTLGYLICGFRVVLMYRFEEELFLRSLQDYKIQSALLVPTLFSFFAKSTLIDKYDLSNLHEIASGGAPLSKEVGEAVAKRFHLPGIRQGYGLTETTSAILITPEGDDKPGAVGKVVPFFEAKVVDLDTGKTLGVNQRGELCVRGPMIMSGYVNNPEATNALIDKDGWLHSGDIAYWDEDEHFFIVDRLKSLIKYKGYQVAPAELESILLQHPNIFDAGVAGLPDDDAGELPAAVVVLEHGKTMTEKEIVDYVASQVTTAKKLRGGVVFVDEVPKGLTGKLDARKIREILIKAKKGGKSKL
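Luminescence read by CCD imager after adding enzyme (10nM final) to wells holding compound, titrated in qHTS. Substrates 10uM each D-luciferin and ATP; buffer 50mM Tris acetate pH 7.5, 10mM Mg acetate, Tween-20, BSA.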
3T3 cytotox: Cytotoxic Profiling in NIH 3T3 Cell Line of Diverse Libraries Using Quantitative High-Throughput Screening; NIH 3T3 viability, CellTiter-Glo ATP luminescence, 48-72 h; Potency, µM (top dose mostly 96.7 µM), actives largely listed as inhibitors; hit rate 4.3% among 94,000; AID 1345082, 2018; further: nearly all actives have a fitted effect of over 55% in size
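Cytotoxicity is measured as loss of cellular ATP: NIH 3T3 cells (400/well) are exposed to compound for 48 or 72 hr at 37 °C, then CellTiter-Glo luminescence is imaged after 10 min at room temperature.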
HEK293 tox: Cytotoxic Profiling in HEK 293 Cell Line of Diverse Libraries Using Quantitative High-Throughput Screening. hit rate 6.6% among 94,000. Potency, µM (titrated, usually from 115 µM), hits mostly inhibitors. HEK 293 viability, ATP luminescence (CellTiter-Glo), 48-72 h; further: nearly all actives have a fitted effect of over 60% in size
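HEK 293 cells at 250 cells/well were exposed to compounds by pintool transfer for 48 or 72 hr at 37 degree Celsius, 5% CO2. Viability was read as ATP-coupled luminescence with CellTiter-Glo after 10 min at room temperature.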
hNpr1 antagonist: Natriuretic polypeptide receptor (hNpr1) antagonism - Primary qHTS; Atrial natriuretic peptide receptor 1 (Homo sapiens), P16066; HEK293 hNpr1 GloSensor cGMP, ANP-stimulated luminescence; Potency, µM (series often up to 46.3 µM), hits mostly inhibitors; hit rate 1.6% among 76,000; AID 1347048, 2019; calls by dose curve; further: nearly all actives have a fitted effect of over 60% in size
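HEK293 cells stably expressing human Npr1 and cGMP GloSensor pGS-40F, loaded 2 h with 2% GloSensor reagent, given compound 30 min at room temperature. Luminescence read before and 20 min after 0.1 nM hNppA.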
Large screens that a line does not name were inactive. Rows were chosen to be rich in hits. Some 11% of all compounds tested hit in one or more screens of this group. Unless noted, the call rests on the fitted dose curve; in most records, active means well fitted curve in the direction sought with a large enough effect; inconclusive means small, poorly fitted or top-dose-only effect, or another doubt; inactive means no such curve, though single readings can be large; an effect the other way counts as inactive or inconclusive.

CN(Cc1ncc[nH]1)c1ccc(-c2nc(CCCc3ccccc3)no2)cn1	Luciferase inh inconclusive, 3T3 cytotox inconclusive, HEK293 tox 45µM, hNpr1 antagonist inconclusive
COc1ccccc1Nc1ccnc(N2CCC(NC(=O)c3ccc(Cl)cc3)CC2)n1	3T3 cytotox 32µM, HEK293 tox 35µM (no result: Luciferase inh, hNpr1 antagonist)
CS(=O)(=O)N1CC2(CCN(C3CCCCC3)C2)Cc2ccccc21 (centres undefined)	none (no result: Luciferase inh, hNpr1 antagonist)
CN(Cc1ccc(-c2ccccc2)cc1)C(=O)Cc1cccc(Cl)c1	Luciferase inh inconclusive, 3T3 cytotox inconclusive, HEK293 tox 63µM, hNpr1 antagonist inconclusive
COc1ncccc1-c1nc(-c2c(C)noc2C)cc2cc(C(C)C)oc12	3T3 cytotox inconclusive, HEK293 tox 89µM
Cc1ncsc1CN1CCC2(CC1)CC(CC(=O)NC1CC1)CCO2 (centres undefined)	none
O=C1NC(=NC2CCCCC2)C2(CCCN(Cc3cccnc3)C2)N1c1cc(F)cc(F)c1 (centres undefined)	3T3 cytotox 11µM (no result: Luciferase inh, hNpr1 antagonist)
Cc1cc(=O)n(CC(=O)Nc2ccc(Br)cc2)c(N(C)Cc2ccccc2)n1	3T3 cytotox inconclusive, HEK293 tox inconclusive, hNpr1 antagonist inconclusive
O=C(c1ccc2oc(-c3ccc(C(F)(F)F)cc3)nc2c1)N1CCOCC1	3T3 cytotox inconclusive, HEK293 tox inconclusive
Cc1ccc([S+](=O)([O-])N2CCCC2C(=O)N2CCC(N3CCCC3=O)CC2)cc1 (centres undefined)	none (no result: Luciferase inh, hNpr1 antagonist)
COc1ncc(-c2cc3c(nc2OC)nc(CCc2ccccc2)n3C)cn1	HEK293 tox inconclusive
Cn1cc(-c2cnc(Nc3ccncc3)c3c2CCO3)cn1	3T3 cytotox 89.1µM, HEK293 tox inconclusive
CN(C)C(=O)C1CCc2nnc(-c3cccc(C(F)(F)F)c3)n21 (centres undefined)	none (no result: Luciferase inh, hNpr1 antagonist)
COc1ccc(-c2noc([C@@H]3C[C@@H](O)CN3C3CCN(C)CC3)n2)cc1	Luciferase inh 70.8µM
CN(Cc1cnccn1)c1ccc(-c2nc(CCCc3ccccc3)no2)cn1	Luciferase inh inconclusive
O=C(NCC1CCCO1)c1ccc2oc(-c3ccc(C(F)(F)F)cc3)nc2c1 (centres undefined)	HEK293 tox 18µM, hNpr1 antagonist inconclusive
O=C1NCCN2CC3(CCN(C(=O)CC4CCCCC4)CC3)CC12 (centres undefined)	none
COc1ccc(-c2nn(-c3ccccc3C)cc2CN2CCCC2c2nonc2C)cc1F (centres undefined)	HEK293 tox inconclusive
CCc1cc(=O)n(CC(=O)N2CCN(c3ccccc3F)CC2)c(N2CCOCC2)n1	3T3 cytotox inconclusive, HEK293 tox 40µM
Cc1noc(-c2cccc(OC3CN(C(=O)NC4CCCC4)C3)c2)n1	3T3 cytotox inconclusive, HEK293 tox 79µM
Cc1ccc(-n2c(C3CCN(C(=O)c4ccc(C#N)cc4)CC3)n[nH]c2=O)cc1	3T3 cytotox 35µM
O=C1c2c(nc(CNCc3cccc(F)c3)n2Cc2ccccc2)NCCN1Cc1cccc(Cl)c1	3T3 cytotox inconclusive, HEK293 tox inconclusive
O=C(Cc1ccc(F)cc1)N1CCN(C(=O)c2nc3cccnc3n(Cc3ccccc3)c2=O)CC1	none (no result: Luciferase inh, hNpr1 antagonist)
O=C1CC2(CCN(C(=O)C3CCN(C(=O)C4CCCC4)C3)CC2)Oc2ccccc2N1 (centres undefined)	none (no result: Luciferase inh, hNpr1 antagonist)
CN1CCOc2c(C(=O)NCCc3cnc[nH]3)cc(-c3ccccc3F)cc21	3T3 cytotox inconclusive, HEK293 tox 89µM
O=C(CN1C(=O)NC2(CCS(=O)(=O)CC2)C1=O)Nc1ccc2c(c1)OCCO2	Luciferase inh 35µM
O=C(c1ccc(Cl)nc1)N1CCN(C(=O)c2nc3cccnc3n(CCc3ccccc3)c2=O)CC1	none (no result: Luciferase inh, hNpr1 antagonist)
CCc1cc(CN(C)C(=O)c2oc3cc(OC)ccc3c2C)on1	3T3 cytotox inconclusive, HEK293 tox inconclusive
COc1ccc(NC(=O)Cn2c(N3CCc4ccccc4C3)nc(C)cc2=O)cc1OC	3T3 cytotox inconclusive, HEK293 tox inconclusive
CCc1noc(-c2cn(C3CCN(C(=O)c4cccc(F)c4)CC3)nn2)n1	3T3 cytotox inconclusive
O=C(Cc1ccccc1)N1CCC2(Cc3ccccc3NC2=O)C1 (centres undefined)	HEK293 tox 100µM
